One compound from PubChem BioAssay AID588507 (Broad Institute, 2011) can be followed below.

A short description of the experiment: compound effect on GFP reporter cells – imaging, dry powder samples, counter-screen for PrP inhibitor project, dose response (AID 588507). As to conditions: max activity: measured here: maximum activity across titration, at 0.0195 µM.

Calls of active or inactive are those of the source. How the calls were made is not given here.

For `COc1cc(SC)ccc1C(=O)Nc1nc2ccccc2[nH]1`, the max activity amounted to 451% and the compound was called inactive.
